According to PubChem BioAssay:
Where “and” joins values, the source holds several entries; their conditions need not be identical. Equal entries are not always repeated. Some compounds were tested as several samples or in several runs, with calls that do not always agree. Calls of active or inactive are those of the source.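 The calls were made as follows: active = compounds whose cell count with miR-34 switched on is under 0.7 times the count with it off; inactive = the rest.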

Experiment: sensitizers of A549 cells to miR-34 induction, primary screen, imaging, A549 dox-inducible miR-34, nuclei and caspase counts (AID 1347080); also: test concentration not given here
Conditions: A549 miR-34 inducible, Hoechst nuclei count, 48 h; stronger effect = lower value; cell number ratio, induced over uninduced

SMILES | fold change
COc1ccc(-c2ccc(N)[n+](CCCC(=O)O)n2)cc1 | 0.962 (inactive) and 0.851 (inactive)
Nc1ccc2ncnc(NCCc3ccc(Oc4ccccc4)cc3)c2c1 | 0.738 (inactive) and 0.708 (inactive) and 0.683 (active)
COc1ccccc1N1CCN(CCCCNC(=O)c2ccc3ccccc3c2)CC1 | 1.04 (inactive) and 0.819 (inactive)
CCCCCCCC/C=C\CCCCCCCC(=O)OC[C@H](CO)OC(C)=O | 0.972 (inactive) and 0.952 (inactive)
CCCCC/C=C\C/C=C\CCCCCCCC(=O)O | 0.973 (inactive) and 1.02 (inactive)
COC(=O)C1=C(C)NC(C)=C(C(=O)OC2CCCN(Cc3ccccc3)C2)C1c1cccc([N+](=O)[O-])c1 (stereo not given) | 1.82 (inactive) and 1.04 (inactive)
CCCCCCCCCCCCC/C=C/[C@@H](O)[C@H](CO)NC(=O)CCCCCCC | 0.885 (inactive) and 1 (inactive)
CCCCC[C@H](O)/C=C/[C@H]1C=CC(=O)[C@@H]1CCCCCCC(=O)O | 0.912 (inactive) and 0.844 (inactive)
CCCCCC#CCC#CCC#CCC#CCCCC(=O)O | 0.956 (inactive) and 0.974 (inactive)
CO[C@H]1C[C@@H]2CC[C@@H](C)[C@@](O)(O2)C(=O)C(=O)N2CCCC[C@H]2C(=O)O[C@H]([C@H](C)C[C@@H]2CC[C@@H](O)[C@H](OC)C2)CC(=O)[C@H](C)/C=C(\C)[C@@H](O)[C@@H](OC)C(=O)[C@H](C)C[C@H](C)/C=C/C=C/C=C/1C | 0.856 (inactive) and 0.953 (inactive)
CCCCCCCC/C=C\C/C=C\C/C=C\CCCC(=O)O | 0.997 (inactive) and 0.986 (inactive)
CC(=O)N[C@@H](CSC/C=C(\C)CC/C=C(\C)CCC=C(C)C)C(=O)O | 0.899 (inactive) and 1.06 (inactive)
CC/C=C\C/C=C\C/C=C\C/C=C\C/C=C\CCCCCC(=O)O | 0.983 (inactive) and 0.953 (inactive)
CC(=O)N[C@@H](CSC/C=C(\C)CC/C=C(\C)CC/C=C(\C)CCC=C(C)C)C(=O)O | 0.941 (inactive) and 0.949 (inactive)
CCCCCCCCC#CCC#CCC#CCCCC(=O)O | 0.872 (inactive) and 1.12 (inactive)
CCCCC[C@H](O)/C=C/[C@H]1C(=O)C[C@H](O)[C@@H]1C/C=C\CCCC(=O)O | 0.966 (inactive) and 0.979 (inactive)
CC(C)NC[C@H](O)c1ccc(O)c(O)c1 | 1.16 (inactive) and 1.1 (inactive) and 0.953 (inactive)
CCCCC[C@H](O)/C=C/[C@H]1C=CC(=O)[C@@H]1C/C=C\CCCC(=O)O | 0.976 (inactive) and 0.946 (inactive)
CCCCC/C=C\C/C=C\C/C=C\C/C=C\CCCCCC(=O)O | 1.01 (inactive) and 0.958 (inactive)
CCCCC[C@H](O)/C=C/[C@H]1C(=O)C=C[C@@H]1C/C=C\CCCC(=O)O | 0.937 (inactive) and 0.931 (inactive)

Same assay, conditions: A549 miR-34 inducible, Hoechst nuclei count, 48 h; measured here: relative caspase fold change +Dox/-Dox

SMILES | fold change
CCCCCCCCCCCCC/C=C/[C@@H](O)[C@H](CO)NCCCCCCCC | 1.2 and 0.737
COc1ccc(C2=NC(c3ccc(Cl)cc3)C(c3ccc(Cl)cc3)N2C(=O)N2CCNC(=O)C2)c(OC(C)C)c1 (stereo not given) | 0.374 and 0.688 and 0.486
CC(C)=CCC/C(C)=C/CC/C(C)=C/CSCC(=O)O | 1.23 and 1.52
CCC(CO)Nc1nc(NCc2ccccc2)c2ncn(C(C)C)c2n1 (stereo not given) | 0.998 and 1.15
CC/C=C\C/C=C\C/C=C\C/C=C\C/C=C\C/C=C\CCC(=O)O | 0.949 and 0.678
CCc1cncnc1N1CCN(Cc2nc3ccc(C(F)(F)F)cc3[nH]2)CC1 | 1.49 and 0.523
CC/C=C\C/C=C\C/C=C\CCCCCCCC(=O)O | 1.3 and 0.691
NC(N)=NCc1cccc(I)c1 | 0.666 and 1.95
CCCCCCCCCCCCC/C=C/[C@@H](O)[C@@H](N)CO | 1.13 and 1.49
CC/C=C\C/C=C\C/C=C\CCCCCCCCCC(=O)O | 1.26 and 1.06
O=C(O)CCC/C=C\CC1C2CCC(O2)C1CNNC(=O)Nc1ccccc1 (stereo not given) | 1.45 and 1.09
O=C(O)CNC(=O)C(CS)Cc1ccccc1 (stereo not given) | 1.08 and 1.52 and 1.29
CCCCC/C=C\C/C=C\C/C=C\C/C=C\CCCC(=O)OC(CO)CO | 1.17 and 0.841
CCCCC/C=C/C=C1/C(=O)C=C[C@@H]1C/C=C\CCCC(=O)O | 1.45 and 1.36 and 1.03
CCCCCCCCCCCCC/C=C/[C@@H](O)[C@H](CO)N(C)C | 1.39 and 1.34
CC(C)(C)[C@]1(O)CCN2C[C@H]3c4ccccc4CCc4cccc(c43)[C@@H]2C1 | 1.07 and 1.2 and 1.29
CCCCC[C@H](O)/C=C/C1=C(CCCCCCC(=O)O)C(=O)CC1 | 1.34 and 1.33
C#CCCCCCCCCCCCCCCCC(=O)O | 1.49 and 0.91
CCCCC[C@H](O)/C=C/C1=C(C/C=C\CCCC(=O)O)C(=O)CC1 | 1.57 and 1.52
COc1ccc(C(=O)NCc2cccnc2)cc1C(=O)NCc1cccnc1 | 1.32 and 2 and 1.31

SMILES | fold change
COc1ccc(-c2ccc(N)[n+](CCCC(=O)O)n2)cc1 | 1.4 and 1.26
Nc1ccc2ncnc(NCCc3ccc(Oc4ccccc4)cc3)c2c1 | 1.4 and 1.31 and 3.23
COc1ccccc1N1CCN(CCCCNC(=O)c2ccc3ccccc3c2)CC1 | 1.41 and 1.7
CCCCCCCC/C=C\CCCCCCCC(=O)OC[C@H](CO)OC(C)=O | 0.87 and 0.868
CCCCC/C=C\C/C=C\CCCCCCCC(=O)O | 1.17 and 0.947
COC(=O)C1=C(C)NC(C)=C(C(=O)OC2CCCN(Cc3ccccc3)C2)C1c1cccc([N+](=O)[O-])c1 (stereo not given) | 0.615 and 0.533
CCCCCCCCCCCCC/C=C/[C@@H](O)[C@H](CO)NC(=O)CCCCCCC | 2.05 and 0.909
CCCCC[C@H](O)/C=C/[C@H]1C=CC(=O)[C@@H]1CCCCCCC(=O)O | 1.4 and 1.79
CCCCCC#CCC#CCC#CCC#CCCCC(=O)O | 1.11 and 0.98
CO[C@H]1C[C@@H]2CC[C@@H](C)[C@@](O)(O2)C(=O)C(=O)N2CCCC[C@H]2C(=O)O[C@H]([C@H](C)C[C@@H]2CC[C@@H](O)[C@H](OC)C2)CC(=O)[C@H](C)/C=C(\C)[C@@H](O)[C@@H](OC)C(=O)[C@H](C)C[C@H](C)/C=C/C=C/C=C/1C | 1.35 and 1.11
CCCCCCCC/C=C\C/C=C\C/C=C\CCCC(=O)O | 1.14 and 0.749
CC(=O)N[C@@H](CSC/C=C(\C)CC/C=C(\C)CCC=C(C)C)C(=O)O | 1.4 and 1.04
CC/C=C\C/C=C\C/C=C\C/C=C\C/C=C\CCCCCC(=O)O | 0.972 and 0.777
CC(=O)N[C@@H](CSC/C=C(\C)CC/C=C(\C)CC/C=C(\C)CCC=C(C)C)C(=O)O | 1.39 and 0.928
CCCCCCCCC#CCC#CCC#CCCCC(=O)O | 1.12 and 0.534
CCCCC[C@H](O)/C=C/[C@H]1C(=O)C[C@H](O)[C@@H]1C/C=C\CCCC(=O)O | 1.13 and 1.66
CC(C)NC[C@H](O)c1ccc(O)c(O)c1 | 0.694 and 0.901 and 0.646
CCCCC[C@H](O)/C=C/[C@H]1C=CC(=O)[C@@H]1C/C=C\CCCC(=O)O | 1.27 and 1.82
CCCCC/C=C\C/C=C\C/C=C\C/C=C\CCCCCC(=O)O | 1.23 and 0.967
CCCCC[C@H](O)/C=C/[C@H]1C(=O)C=C[C@@H]1C/C=C\CCCC(=O)O | 1.17 and 1.23
